# Assay results: the supplement of paper PMC8728848
# The entries come from a sample that favours the strongest signals as a whole.
# How the values were obtained:
# Assay in all cases: glycan array binding signal (z-score within array); higher = stronger binding
# Settings in all cases: glycan notation: IUPAC condensed, linker removed
# [1] = system: Neu5Ac(a2-3)Gal6S(b1-4)GlcNAc
# Outline: (§1)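 Arrays were curated from the Consortium for Functional Glycomics database, 3228 in total, and kept only where the protein sequence was available. Binding is expressed as a within-array Z-score. This score was averaged across arrays of the same protein sequence at different concentrations or buffers and across linkers, and negative values can be read as non-binding.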
# [2] = system: Neu5Ac(a2-3)[GalNAc(b1-4)]Gal(b1-4)Glc
# Outline: as §1
# [3] = system: Neu5Ac(a2-3)[Neu5Ac(a2-6)]GalNAc
# Outline: as §1
# [4] = system: Neu5Ac(a2-6)Gal(b1-3)GlcNAc(b1-3)[Gal(b1-4)GlcNAc(b1-6)]Gal(b1-4)Glc
# Outline: as §1
# [5] = system: Neu5Ac(a2-6)Gal(b1-4)GlcNAc(b1-2)Man(a1-3)[GlcNAc(b1-2)Man(b1-4)GlcNAc(b1-2)Man(a1-6)]Man(b1-4)GlcNAc(b1-4)GlcNAc
# Outline: as §1
# [6] = system: Neu5Ac(a2-3)Gal6S(b1-4)[Fuc(a1-3)]GlcNAc6S(b1-3)Gal(b1-4)Glc
# Outline: as §1
# [7] = system: Neu5Ac(a2-6)Gal(b1-4)GlcNAc(b1-2)Man(a1-3)[Neu5Ac(a2-6)Gal(b1-4)GlcNAc(b1-2)Man(a1-6)]Man(b1-4)GlcNAc(b1-4)GlcNAc
# Outline: as §1
# [8] = system: Neu5Ac(a2-6)Gal(b1-4)GlcNAc(b1-2)Man(a1-3)[Neu5Gc(a2-6)Gal(b1-4)GlcNAc(b1-2)Man(a1-6)]Man(b1-4)GlcNAc(b1-4)GlcNAc
# Outline: as §1
# [9] = system: Neu5Ac(a2-6)Gal(b1-4)GlcNAc(b1-2)Man(a1-3)[Neu5Ac(a2-6)Gal(b1-4)GlcNAc(b1-2)Man(a1-6)]Man(b1-4)GlcNAc(b1-4)[Fuc(a1-6)]GlcNAc
# Outline: as §1
# Neu5Ac(a2-3)GalNAc = system: Neu5Ac(a2-3)GalNAc
# Outline: as §1
substance,measurement,setting,value
"SpGH101 (Streptococcus pneumoniae), Q8DR60",glycan array binding signal (z-score),[1],-0.178
same,glycan array binding signal (z-score),[2],-0.199
same,glycan array binding signal (z-score),[3],-0.195
same,glycan array binding signal (z-score),[4],-0.168
same,glycan array binding signal (z-score),[5],0.015
"MIC3-MAR1b (Eimeria tenella), B6VCV4",glycan array binding signal (z-score),[6],0.282
same,glycan array binding signal (z-score),[7],4.75
same,glycan array binding signal (z-score),[8],0.504
"Wza (Escherichia coli), P0A930",glycan array binding signal (z-score),[4],0.652
same,glycan array binding signal (z-score),[9],-0.578
LcI (Legionella pneumophila),glycan array binding signal (z-score),[3],-0.437
Epa22,glycan array binding signal (z-score),[1],-0.771
same,glycan array binding signal (z-score),[4],-0.487
"BambL (Burhholderia ambifaria), Q0B4G1",glycan array binding signal (z-score),Neu5Ac(a2-3)GalNAc,-0.313
"MIC3-MAR5 (Eimeria tenella), B6VCV4",glycan array binding signal (z-score),[7],1.71
